High-throughput results (PubChem)
UHRF1 binding: blocks human UHRF1 binding to methylated DNA; UHRF1 binding to methylated oligo, TR-FRET; 370,000 tested, 0.75% active; inhibition, % at 4.4 µM; Q96T88; in the data active means inhibition above about 21%;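 further: UHRF1 SRA domain binding a hemimethylated CpG hairpin DNA probe; 0% = median of test compound wells and 100% = reference inhibitor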
Neddyl block: blocks human cullin neddylation; P61081+Q13564; TR-FRET cullin neddylation, biochemical; calls only at 25 µM; 360,000 tested, 0.58% active; AID 651699; in the data active means inhibition above about 36%
Rin1-Abl PPI inh: inhibitors of human Rin1-Abl protein interaction; 360,000 tested, 0.4% active; TR-FRET Rin1/Abl binding, biochemical; P00519+Q13671; inhibition, % at 7.35 µM; AID 588664; in the data active means inhibition above about 5%, passing the limit was not always enough
LEDGF integ inh: blocks HIV-1 LEDGF/p75-dependent DNA integration | 370,000 tested, 0.64% active | inhibition, % at 3.7 µM | TR-FRET IN-LEDGF/p75 DNA integration, Eu/Cy5;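 active means inhibition above the screen-wide mean plus 3 SD, cut at about 13% in these data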;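 further: signal is the Cy5 over europium emission ratio at 671 and 618 nm; 0% = plate median of compound wells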
proKLK7 act: activates the human kallikrein-7 zymogen; P49862; purified proKLK7, EDANS-DABCYL substrate fluorescence; 100% is mature enzyme control, 0% vehicle; activation, % at 7 µM; 370,000 tested, 0.9% active;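 active means activation above the mean of all tested compounds plus 3 SD, computed per campaign excluding outliers beyond control limits, cut at about 13% in these data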
MBD2 DNA inh: MBD2-methylated oligo binding inhibition; Q9UBB5; TR-FRET, MBD2 binding to methylated oligonucleotide; inhibition, % at 4.4 µM; 370,000 tested, 0.31% active; AID 686964; in the data active means inhibition above about 13%
Target sequence (Q9UBB5 whole entry, looked up): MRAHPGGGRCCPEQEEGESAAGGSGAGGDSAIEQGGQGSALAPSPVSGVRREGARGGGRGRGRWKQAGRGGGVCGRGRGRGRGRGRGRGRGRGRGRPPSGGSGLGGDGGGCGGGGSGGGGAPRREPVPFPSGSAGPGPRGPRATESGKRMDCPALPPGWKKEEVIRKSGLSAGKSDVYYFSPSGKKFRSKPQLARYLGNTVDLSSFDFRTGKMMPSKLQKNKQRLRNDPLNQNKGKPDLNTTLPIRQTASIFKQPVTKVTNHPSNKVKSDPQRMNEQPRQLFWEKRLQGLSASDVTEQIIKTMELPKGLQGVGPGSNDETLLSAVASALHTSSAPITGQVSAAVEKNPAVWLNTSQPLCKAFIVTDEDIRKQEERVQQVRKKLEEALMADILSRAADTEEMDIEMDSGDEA
KLK7 act conf: confirmation of human kallikrein-7 zymogen activators; shares compounds with proKLK7 act; purified proKLK7, EDANS-DABCYL substrate fluorescence; scaled: vehicle 0, mature enzyme 100; activation, % at 7 µM; 3,200 tested, 68% active; AID 686949;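 active means activation, as change over the incubation, above the mean of all tested compounds plus 3 SD, cut at about 13% in these data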
EDANS-DABCYL int: counter-screen for kallikrein-7 activators: EDANS-DABCYL optical interference; activation, % at 7 µM; AID 686952; 3,200 tested, 80% active; EDANS-DABCYL substrate fluorescence interference, no enzyme, 4 h; solvent 0%, active enzyme control 100%; shares compounds with proKLK7 act;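 active means activation above the all-compound mean plus 3 SD, ignoring values outside control-based bounds, cut at about 4.8% in these data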;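 further: value is the 4 h activation minus the activation read at time zero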
K7 EDANS ctr: optically interferes with EDANS-DABCYL fluorescence, kallikrein-7 activator counter-screen; shares compounds with proKLK7 act; EDANS-DABCYL peptide fluorescence interference, no enzyme; EC50, µM; 250 tested, 20% active; AID 720493;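 active means compounds that raise the fluorescence signal in this interference counterscreen, with EC50 at or below 10 µM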;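 further: intact quenched peptide substrate alone read at 355 nm excitation and 520 nm emission; signal is fluorescence gain from T0 to T4 after four hours at room temperature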
Numbers without * were called inactive; i = inactive; . = not tested or not shown; + = active, no number. Only some compounds are listed: those with a hit (about 3.1% of all), similar ones and a draw of the others.

SMILES | UHRF1 binding | Neddyl block | Rin1-Abl PPI inh | LEDGF integ inh | proKLK7 act | MBD2 DNA inh | KLK7 act conf | EDANS-DABCYL int | others
CCCCC(=O)N(C)c1c(C)nc2ccc(C(=O)N3CCN(C(=O)c4ccco4)CC3)cn12 | 1.4 | i | 3.2 | 0.6 | -0.1 | 0.9 | . | .
O=C(O)c1cc(-c2ccccc2)nc2nc(N3CCCCC3)sc12 | -3.6 | . | . | 10.5 | 16.2* | -4.9 | 44.1* | 41.2*
Cc1oc2c(CN3CCCC(C)C3)c(O)ccc2c(=O)c1-c1ccccc1 (configuration not stated) | -1.6 | . | -1.3 | 4.6 | 32.9* | 0.8 | 23.3* | 23.1*
COC(=O)Cc1c(C)c2ccc(O)c(CN3CCCC(C)C3)c2oc1=O (configuration not stated) | 0.6 | . | 1.2 | 2.3 | 52.6* | 6.0 | 76.1* | 74.6*
CCOC(=O)N1CCC(NC(=O)c2ccc3c(c2)N(C)CCS3)CC1 | -0.7 | . | -5.4 | -4.5 | 50.7* | 5.0 | 66.3* | 72.6*
C=CCN(CC#Cc1ccccc1)Cc1ccc(OC)cc1OC | -2.2 | . | . | -1.4 | -0.7 | 0.4 | . | .
COc1ccc(CC(N)c2csc(Nc3ccc(S(C)(=O)=O)cc3)n2)cc1 (configuration not stated) | 5.0 | i | 0.9 | -3.2 | 26.9* | -2.9 | -3.3 | -4.1
O=[N+]([O-])/C(C(Cl)=C(Cl)Cl)=C(/Sc1ccccc1)N1CCCCC1 | 1.5 | i | 0.5 | -5.1 | -0.3 | 2.2 | . | .
Nc1cc2nn(-c3ccccc3)nc2cc1Cl | -0.4 | . | -3.2 | 48.1* | 20.6* | -11.6 | -50.4 | -39.4
CCCCCn1c(=NC(=O)c2ccco2)c(C(=O)OCC)cc2c(=O)n3ccccc3nc21 | -3.0 | . | -4.3 | 0.8 | 23.7* | -2.0 | 32.6* | 38.0*
COC(=O)[C@]12C[C@H](CC(=O)N3CCN(C(=O)C4CC4)CC3)C(=O)N(Cc3ccc(Cl)cc3Cl)C1=C[C@H](COCc1ccccc1)O[C@@H]2C | -0.1 | . | . | -2.1 | 0.5 | 3.6 | . | .
CC(C)CNC(=O)OCc1cn(Cc2ccc(F)cc2F)nn1 | 2.6 | . | . | 7.6 | 0.0 | -7.0 | . | .
Cc1ccccc1NC(=O)COC(=O)COc1ccc2ccc(=O)oc2c1 | 2.1 | i | 0.9 | -2.0 | 13.6* | 4.2 | 15.6* | -1.5 | K7 EDANS ctr=i
CSc1ccc(/C=C/C(=O)OCC(=O)NCC2CCCO2)cc1 (configuration not stated) | -1.3 | + | -2.6 | 1.0 | 17.8* | -3.8 | 14.3* | 15.6*
CCNC(=O)/C(C#N)=C/c1c(N2CCCCCC2)nc2ccccn2c1=O | 2.9 | . | -1.4 | -0.5 | 10.8 | -1.3 | . | .
Cc1cc(=O)oc2c3c(cc(OCC(=O)N4CCC[C@H]4C(=O)O)c12)OC(C)(C)CC3 | -1.8 | . | 0.8 | 0.0 | 34.8* | 0.7 | 65.6* | 64.5*
O=c1ccc(-c2ccccc2)nn1Cc1ccc(Cl)cc1 | -2.2 | i | -1.9 | -2.8 | 0.2 | 0.9 | . | .
Oc1ccccc1-c1nc(NCc2ccco2)c2ccccc2n1 | -3.0 | i | -2.4 | -5.3 | 12.7* | 1.3 | 1.9 | 13.0*
CN(C)S(=O)(=O)c1ccc(C(=O)Nc2nc(-c3cccs3)cs2)cc1 | -2.4 | . | -2.9 | 1.5 | 46.9* | 4.2 | 26.8* | 128.8*
COc1ccc(C(=O)NC2CC3CCCC(C2)N3Cc2ccccc2)cc1 (configuration not stated) | -0.9 | i | 0.8 | 3.3 | -0.2 | -2.1 | . | .
Cc1nc(-c2coc3c(CN(C)C)c(O)ccc3c2=O)cs1 | 1.2 | . | -8.7 | 2.4 | 18.9* | -0.3 | 41.6* | 42.5*
COc1cc2c(cc1OC)-c1cc(Nc3ccc(N(C)C)cc3)nc(=O)n1CC2 | 7.5 | i | -3.2 | 1.0 | 8.4 | -1.1 | . | .
